Source: PubChem
L3MBTL1 inh: blocks human L3MBTL1; Q9Y468; AlphaScreen L3MBTL1–H3K9me1 peptide binding; Potency, µM (series often up to 57.1 µM), hits mostly inhibitors; actives 0.66% (n = 230,000); also: nearly all actives have a fitted effect of over 60% in size
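Displacement of a biotinylated histone H3(1-15) peptide monomethylated at Lys9 (75 nM) from L3MBTL1 (50 nM) was measured by AlphaScreen after a 30 min room-temperature compound incubation; cefsulodin titration served as intraplate control.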
POLI inh: blocks human DNA polymerase iota activity; Q9UNA4; Pol iota fluorescent replication assay, 10 min; AID 588590; actives 1% (n = 390,000); Potency, µM (highest dose often 115 µM), usual class: inhibitors
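Pol iota at 10 nM preincubated 15 min with compounds at room temperature; reaction started with fluorescent substrate, 50 nM final. Fluorescence read kinetically at 0 and 10 min; buffer-only wells as negative control.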
POLH inh: blocks human DNA polymerase eta activity | Potency, µM (titrated, usually from 114 µM), most hits filed as inhibitors | recombinant Pol eta, fluorescent DNA replication assay | actives 1.2% (n = 390,000)
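Pol eta at 10 nM preincubated with compounds 15 min at room temperature; reaction started with fluorescent substrate (50 nM final) and read kinetically at 0 and 10 min.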
POLK inh: DNA polymerase kappa (human) inhibition | actives 0.53% (n = 400,000) | Potency, µM (highest dose often 107 µM), hits mostly inhibitors | purified Pol kappa, fluorescent DNA synthesis assay, 10 min
Target sequence (Q9UBT6 whole entry, looked up): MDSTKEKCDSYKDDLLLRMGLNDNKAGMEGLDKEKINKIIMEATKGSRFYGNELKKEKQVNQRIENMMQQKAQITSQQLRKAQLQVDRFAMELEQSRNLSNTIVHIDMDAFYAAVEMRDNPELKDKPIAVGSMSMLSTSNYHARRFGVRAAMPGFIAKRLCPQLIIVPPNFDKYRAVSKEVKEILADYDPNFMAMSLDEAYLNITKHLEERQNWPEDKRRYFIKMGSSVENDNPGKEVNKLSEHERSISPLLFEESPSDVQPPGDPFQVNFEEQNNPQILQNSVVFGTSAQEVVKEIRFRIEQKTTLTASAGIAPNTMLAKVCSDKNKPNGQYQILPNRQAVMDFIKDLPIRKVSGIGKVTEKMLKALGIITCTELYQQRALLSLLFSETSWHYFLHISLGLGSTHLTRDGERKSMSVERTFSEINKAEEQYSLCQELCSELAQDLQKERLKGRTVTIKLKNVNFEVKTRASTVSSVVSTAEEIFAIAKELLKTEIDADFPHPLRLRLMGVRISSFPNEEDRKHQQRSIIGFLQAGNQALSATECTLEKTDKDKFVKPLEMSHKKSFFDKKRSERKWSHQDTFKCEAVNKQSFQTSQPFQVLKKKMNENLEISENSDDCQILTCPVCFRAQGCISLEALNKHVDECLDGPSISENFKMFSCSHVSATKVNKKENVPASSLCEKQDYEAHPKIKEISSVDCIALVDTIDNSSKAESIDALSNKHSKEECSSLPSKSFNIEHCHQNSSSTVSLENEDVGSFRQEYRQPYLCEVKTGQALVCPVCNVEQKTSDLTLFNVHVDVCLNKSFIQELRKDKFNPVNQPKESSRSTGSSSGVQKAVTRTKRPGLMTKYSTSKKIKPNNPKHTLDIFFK
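Kinetic fluorescence screen: compound preincubated 15 min RT with 10 nM enzyme; 50 nM substrate (final) initiates; reads at 0/10 min.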
POLB inh: DNA polymerase beta (human) inhibition. P06746. Pol beta primer extension/strand displacement, fluorescence kinetic. Potency, µM (series often up to 114 µM), hits mostly inhibitors. actives 1.3% (n = 340,000). AID 485314
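Pol beta (10 nM) and compounds were preincubated 15 min at room temperature, then 50 nM substrate (final) started primer extension/strand displacement. Reads were taken at 0 and 10 min; concentration-response data were fitted to a four-parameter Hill equation.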
APEX1 inh: APE1 (human) endonuclease inhibition. recombinant APE1, TAMRA/BHQ-2 abasic DNA cleavage fluorescence. actives 0.35% (n = 350,000). Potency, µM (titrated, usually from 65.8 µM), hits mostly inhibitors. AID 2517; also: nearly all actives have a fitted effect of over 55% in size
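Incision of a quenched TAMRA/BHQ-2 THF abasic-site duplex (50 nM) by 0.75 nM APE1, after 15 min compound preincubation, measured as fluorescence increase over three 60 s reads. Values normalized to buffer, DMSO and NSC13755 control wells.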
Hits are given with their value; n = inactive; u = inconclusive; x = not tested or not shown; ! = a repeat was not active; [ ] = dose if it differs, or a comment. Hits are enriched below; roughly 2.5% of the tested compounds scored in any of these assays. Calls follow the shape of the dose curve; as a rule, active = well fitted curve in the direction sought with a large enough effect; inconclusive = small, poorly fitted or top-dose-only effect, or another doubt; inactive = no such curve, though single readings can be large; an effect the other way counts as inactive or inconclusive.

SMILES | L3MBTL1 inh | POLI inh | POLH inh | POLK inh | POLB inh | APEX1 inh
COc1cc(NC(=O)c2ccco2)c(OC)cc1NC(=O)c1cc(OC)c(OC)c(OC)c1 | n | n | n | n | 40µM | n
O=[N+]([O-])c1cc([N+](=O)[O-])c2nonc2c1Nc1ccccc1O | x | n | n | n | n | n
COc1cc(C=C2C(=O)c3ccccc3C2=O)ccc1O | u | u | n | n | n | n
CCCCCN1CC(=O)N2C(C)c3[nH]c4ccccc4c3C[C@H]2C1=O (some centres not stated) | x | n | n | n | n | n
Cc1ccc(C(=O)Nc2ccc(O)c(C(=O)O)c2)o1 | n[11.4 µM] | n | 14µM | n | u | n
CCOc1ccc2oc(C(=O)N3CCN(c4ccccn4)CC3)c(C)c2c1 | x | u | 20µM | n | u | n
CC(NC(=O)c1ccc(Cn2c(=O)c3cccn3c3cccnc32)cc1)c1ccccc1 (configuration not stated) | x | n | n | n | n | x
Cc1c(OCc2ccc(C(=O)O)o2)ccc2c3c(c(=O)oc12)CCC3 | u | 40µM | 18µM | n | 35µM | u
O=c1[nH]n2c(=O)c3c([nH]c2c1N=Nc1cccc(C(F)(F)F)c1)CCCC3 | n | n | u | n | 18µM | n
O=C(Cc1n[nH]c(=O)[nH]c1=O)N/N=C/c1cccc(Cl)c1 | n | 89µM | n | u | n | n
Cc1cc(C(=O)COC(=O)c2cccc(O)c2)c(C)n1C1CC1 | n | u | n | n | x | n
COc1cccc(CN(C)S(=O)(=O)c2cccs2)c1 | x | n | n | n | n | n
COc1ccc(-c2nc3c(c4c2C[C@H](c2ccccc2)OC4)CN(C(=O)NCc2ccco2)CC3)c(C)c1 | x | x | x | x | x | n[12.4 µM]
Cn1cc(CN2CCC(n3nccc3NC(=O)Cc3ccccc3)CC2)cn1 | x | n | n | n | n | n
CN(C)c1ccc(C=C2c3ccccc3-c3ccccc32)cc1 | x | n | x | n | x | x
CCC(CC)C(=O)Nc1ccccc1C(=O)OCc1cc(=O)n2nc(C3CCCCC3)sc2n1 | x | n | n | n | n | x
CCOc1ccc(OCC)c(NC(=O)C2CCCN(S(=O)(=O)c3cc(Br)cc4c3N(C(=O)CC)CC4)C2)c1 (configuration not stated) | x | 89.1µM | n | n | n | x
CN1CCc2[nH]c3ccc(C(=O)NN)cc3c2C1 | x | u | n | u | 39.8µM | n
CC(C)(C)c1nnc2sc(SC/C(O)=C(\C#N)c3nc4ccccc4[nH]3)nn2c1=O | n | n | 20µM | n | n | n
CC(=O)N1CCc2cc(Br)cc(S(=O)(=O)N3CCC(C(=O)Nc4ccc(C(C)C)cc4)CC3)c21 | x | 35µM | n | u | n | x
COc1ccc(N2Cc3cccc(C(=O)Nc4ccc(F)cc4)c3C2=O)cc1 | x | u | u | u | 6.31µM | x
O=C(/C=C/c1ccccc1)Nc1cc(NC(=O)/C=C/c2ccccc2)cc(C(=O)O)c1 | n | n | 50µM | n | n | n
CCOC(=O)c1c(/N=C/c2ccc(C)cc2O)sc2c1CCC2 | n | n | n | n | n | n
CCCCOc1ccc(C2OC34CCCCC3C(C#N)(C#N)C2(C#N)C(=N)O4)cc1 (configuration not stated) | x | 16µM | u | n | n | n
COC(=O)[C@@H](Cc1c[nH]c2ccccc12)NC(=O)CNC(=O)c1ccccc1OC | x | n | n | n | n | n
SMILES | L3MBTL1 inh | POLI inh | POLH inh | POLK inh | POLB inh | APEX1 inh
CCn1c(C(=O)N2CCC(C(=O)N3CCN(c4cccc(C)c4C)CC3)CC2)cc2sccc21 | x | n | n | n | n | x
C/C(=C\c1ccc(C(=O)O)cc1)c1ccc2c(c1)C(C)(C)CCC2(C)C | n | 32µM! | u | u | u | n
Cc1ccc2[nH]c(=O)c(CN(Cc3ccc4c(c3)OCO4)Cc3nnnn3Cc3ccco3)cc2c1 | n | n | n | n | n | n
Oc1c(CN2CCCCC2)ccc2cccnc12 | x | n | n | n | x | x
O=Cc1ccc(-c2ccccc2OC(F)(F)F)o1 | x | n | n | n | n | n
O=C(Cn1cnc([N+](=O)[O-])n1)c1ccc(O)c(O)c1 | x | 7.1µM | u | u | u | n
CCOc1cccc(=O)c2c(C)n(C)c(C)c12 | u | 22µM | u | u | u | u
COc1cccc2cc(-c3nc(-c4ccccc4F)no3)c(=O)oc12 | x | n | n | n | n | x
C/C=C\C=C/C(=O)Nc1cccc(C2=NOC3(C2)C[C@@H](C(N)=O)N(C(=O)/C=C/CC)C3)c1 (some centres not stated) | x | 28µM | 22µM | u | n | n
C=CCN1c2ccccc2[C@]23C[C@@H](C(=O)OC)N(S(=O)(=O)c4ccc5c(c4)OCCN5C)C2=NC(C(=O)OC)=C(C(=O)OC)[C@H]13 | x | x | x | x | x | n[12.4 µM]
CCCSc1nc(C)c2cc(C)cc(C)c2n1 | x | n | n | n | n | n
COc1cc(OC)cc(C(=O)NC(=S)Nc2ccc(NC(=O)c3ccco3)cc2)c1 | n | n | n | n | n | n
COC1=C(Nc2ccccc2)C(=O)c2ccccc2C1=O | 31.6µM | 17.8µM | n | n | u | n
O=C(/C=C/c1ccccc1)c1ccc(O)cc1 | x | x | x | n | x | n
COc1cccc(/C=N/NC(=O)c2cc(-c3cccn3C)n[nH]2)c1 | n | u | u | u | 35.5µM | n
O=C(O)CN1C(=O)/C(=C\c2ccccc2OCc2ccc(F)cc2)SC1=S | x | u | u | n | u | n
COc1ccc(CN2CCSc3sccc3C2=O)cc1 | x | n | n | n | 79.4µM | n
COc1cc(Cl)cc(C(c2c(C(=O)O)[nH]c3ccccc23)c2c(C(=O)O)[nH]c3ccccc23)c1O | n | u | u | u | 89.1µM | n
CCOC(=O)C1CCN(C(=O)/C=C/c2ccc3c(c2)OCO3)CC1 | n | n | n | n | u | n
CC(=O)c1cccc(NC(=O)CSc2ccc(-c3ccc4c(c3)OCO4)nn2)c1 | n | n | n | n | n | n
CCCCCCCCCCCCCCCCCCN(CCCCCCCCCCCCCCCCCC)c1ccc(C=O)cc1 | x | n | x | n | x | x
Cc1ccc(NC(=S)/C(C#N)=C2/Nc3ccccc3S2)cc1 | x | x | 40µM | x | x | x
Cn1c(NC(=O)c2ccc(F)cc2)nc2ccccc21 | n | 89µM | n | n | n | n
